Consider eight molecules from PubChem BioAssay (Tox21).

Unmarked numbers belong to inactive results. Inconclusive results are not listed. Calls of active or inactive are those of the source. Unless noted, the call rests on the fitted dose curve; in most records, active means well fitted curve in the direction sought with a large enough effect in the repeat runs; inconclusive means weak or mixed curves; inactive means no such curve, though single readings can be large; an effect the other way counts as inactive or inconclusive.

Test [1] can be described thus: qHTS assay to identify small molecule agonists of the estrogen receptor alpha (ER-alpha) signaling pathway in the presence of an antagonist - cell viability counter screen (AID 1259386).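 Further: cells exposed to compounds for 22 h at 37 °C before the viability read; nearly all actives have a fitted effect of over 30% in size.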 Further: potency means the concentration at half of the fitted maximal effect. Summed up:
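VM7Luc4E2 cells (endogenous full-length ER-alpha, 4×ERE-luciferase) were held 5 days in phenol red-free medium with 10% charcoal-stripped FBS, plated, then given 10.0nM ICI-182,780 and compounds at 15 concentrations for 22hr at 37C; viability read by CellTiter-Fluor fluorescence.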
For orientation: In qHTS, concentration-response curves come from the screen itself.

The target of test [2] is Progesterone receptor (Homo sapiens) (UniProt P06401). Kind of test: qHTS assay to identify small molecule agonists of the progesterone receptor (PR) signaling pathway (AID 1346784; calls by dose curve; further: nearly all actives have a fitted effect of over 30% in size). A digest of the protocol: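 Beta-lactamase reporter read-out: after 16 hr compound treatment at 37C and a further 2 hr at room temperature with LiveBLAzer B/G FRET substrate, fluorescence was measured in PR-UAS-bla HEK 293T cells grown in 2% charcoal-stripped serum.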
Progesterone receptor (Homo sapiens), sequence (P06401 whole entry, looked up): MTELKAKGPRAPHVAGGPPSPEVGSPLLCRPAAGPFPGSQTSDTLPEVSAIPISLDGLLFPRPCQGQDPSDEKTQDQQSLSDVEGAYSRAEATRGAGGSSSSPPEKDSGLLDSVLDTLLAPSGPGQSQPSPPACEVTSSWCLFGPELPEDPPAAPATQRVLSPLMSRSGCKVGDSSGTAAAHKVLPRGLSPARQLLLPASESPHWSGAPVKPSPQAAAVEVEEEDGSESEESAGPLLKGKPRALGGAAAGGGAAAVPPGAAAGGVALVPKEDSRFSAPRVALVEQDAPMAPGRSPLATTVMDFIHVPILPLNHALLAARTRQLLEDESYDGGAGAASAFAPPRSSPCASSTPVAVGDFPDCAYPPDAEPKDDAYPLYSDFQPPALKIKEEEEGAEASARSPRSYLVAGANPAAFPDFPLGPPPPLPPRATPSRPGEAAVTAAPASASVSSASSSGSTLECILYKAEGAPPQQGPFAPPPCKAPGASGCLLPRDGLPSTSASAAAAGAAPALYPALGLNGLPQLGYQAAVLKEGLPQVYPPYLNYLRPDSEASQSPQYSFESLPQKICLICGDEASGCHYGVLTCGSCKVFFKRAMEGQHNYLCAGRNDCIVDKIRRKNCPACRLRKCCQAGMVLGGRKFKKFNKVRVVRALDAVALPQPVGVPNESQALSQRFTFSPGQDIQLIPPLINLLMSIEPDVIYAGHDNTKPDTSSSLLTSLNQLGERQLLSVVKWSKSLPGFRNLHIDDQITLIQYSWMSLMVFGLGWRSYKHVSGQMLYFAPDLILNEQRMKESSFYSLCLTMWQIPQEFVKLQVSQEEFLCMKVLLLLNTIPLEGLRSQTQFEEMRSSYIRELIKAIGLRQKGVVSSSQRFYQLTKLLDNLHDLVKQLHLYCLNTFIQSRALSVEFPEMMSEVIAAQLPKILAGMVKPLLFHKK

For test [3] the target is unchanged. The experiment in a line: qHTS assay to identify small molecule antagonists of the progesterone receptor (PR) signaling pathway (AID 1346795; active means well fitted inhibition curve with a large enough effect in the signal ratio in the repeat runs, not every such curve was filed as active; the % refers to the signal ratio). Summed up: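 Read-out is fluorescence from the LiveBLAzer B/G FRET substrate, cleaved by a UAS-controlled beta-lactamase in PR-UAS-bla HEK293T cells after 16 hr exposure to compound plus 1 nM promegestone (final), followed by 2 hr at room temperature.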

Test [4] in a line: qHTS assay to identify small molecule antagonists of the progesterone receptor (PR) signaling pathway - cell viability counter screen (AID 1346798).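 Further: HEK293T PR-UAS-bla cells stimulated with the agonist R5020; series mostly up to about 92 µM; nearly all actives have a fitted effect of over 50% in size.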 Summed up:
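HEK293T PR-UAS-bla, 2% charcoal-stripped FBS; 4 hr pre-plate; cpd + R5020, 16 h 37C; LiveBLAzer read first; then CellTiter-Glo 30 min RT, luminescence.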

Test [5] is described as follows: qHTS assay to identify small molecule antagonists of the TGF-beta/Smad signaling pathway - cell viability counter screen (AID 1346824). Further: nearly all actives have a fitted effect of over 50% in size. Summed up: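 SBE-bla HEK 293T cells, incubated overnight, then compound plus 0.25 ng/mL TGF-beta1 (stock added) for 5 hr at 37 C. Viability was read in the same wells by CellTiter-Glo luminescence after 30 min at room temperature.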

Test [6] can be described thus: qHTS assay to identify small molecule agonists of the TGF-beta/Smad signaling pathway - cell viability counter screen (AID 1346829). Further: top concentration of the series differs between compounds; nearly all actives have a fitted effect of over 45% in size. Summed up:
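In parallel with the Smad reporter read, viability of HEK 293T cells stably carrying SBE-bla is quantified by ATP luminescence following 5 hr compound treatment.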

The nature of test [7]: qHTS assay to identify small molecule agonists of the TGF-beta/Smad signaling pathway (AID 1346859; active means well fitted activation curve with a large enough effect in the signal ratio in the repeat runs, not every such curve was filed as active; the % refers to the signal ratio; further: series mostly up to about 77 µM). Summed up: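 SBE-bla HEK 293T, 4,000 cells/well, plated o/n; cpd in DMSO, 5 hr, 37 C/5% CO2; B/G FRET substrate 2 hr RT; ex 405, em 460/530 nm.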
Test [8] deals with Thyrotropin-releasing hormone receptor (Homo sapiens) (UniProt P34981). The experiment in a line: qHTS assay to identify small molecule antagonists of the thyrotropin-releasing hormone receptor (TRHR) signaling pathway (AID 1346877; active means well fitted inhibition curve with a large enough effect in the repeat runs, not every such curve was filed as active; further: series mostly up to about 51 µM). Summed up:
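TRHR-expressing HEK293 cells were seeded, cultured 18 h at 37 °C, then loaded with calcium dye for 2 h. Compounds were pre-incubated 5 min at room temperature before 1 nM TRH (final) was added, and kinetic fluorescence was recorded for 3 min.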

Test [9] has the same target. Kind of test: qHTS assay to identify small molecule agonists of the thyrotropin-releasing hormone receptor (TRHR) signaling pathway (AID 1346891; calls by dose curve; further: series mostly up to about 58 µM). A digest of the protocol:
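Intracellular calcium rise, read as fluorescence every second for 3 min, served as the agonist signal in dye-loaded HEK293 cells expressing TRHR; each compound ran at 15 concentrations in triplicate.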

Test [10] is described as follows: Human pregnane X receptor (PXR) small molecule agonists, qHTS cell viability counter screen (AID 1346977). Further: nearly all actives have a fitted effect of over 50% in size. Further: potency means the concentration at half of the fitted maximal effect. Summed up: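 PXR-Luc HepG2, 2,000 cells/well, 5% charcoal-stripped FBS; 5hr settle; cpd 24hr, 37C/5% CO2; CellTiter-Fluor at 23hr, read 1hr later (fluorescence).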
Test [11] is described as follows: Caspase-3/7 induction in HepG2 cells by small molecules, qHTS assay (AID 1346978). Further: nearly all actives have a fitted effect of over 15% in size. A digest of the protocol: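 Wild-type HepG2 cells, 2,000/well, settled 5 hr at 37 C and 5% CO2, then compound-treated for 17 hr; caspase-3/7 activity read by luminescent Caspase-Glo 3/7 after 30 min at room temperature.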
Test [12] in a line: Caspase-3/7 induction in CHO-K1 cells by small molecules, qHTS cell viability counter screen (AID 1346979). Further: nearly all actives have a fitted effect of over 35% in size. Further: potency means the concentration at half of the fitted maximal effect. Summed up: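 Cells (CHO-K1, wild type) are plated at 1,500 per well and incubated 5hr. Test compounds in DMSO are then pinned in, followed by 16hr at 37C and 5% CO2. Viability is read by CellTiter-Fluor fluorescence after 1hr.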
The nature of test [13]: Caspase-3/7 induction in CHO-K1 cells by small molecules, qHTS assay (AID 1346980). Further: nearly all actives have a fitted effect of over 15% in size. Summed up: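 Wild-type CHO-K1 cells exposed to compounds for 17hr at 37 C, 5% CO2. Caspase-3/7 activity then measured by Caspase-Glo 3/7 luminescence after 30min at room temperature.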
The nature of test [14]: Caspase-3/7 induction in HepG2 cells by small molecules, qHTS cell viability counter screen (AID 1346981). Further: nearly all actives have a fitted effect of over 30% in size. Further: potency means the concentration at half of the fitted maximal effect. A digest of the protocol:
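Wild-type HepG2 cells (2,000/well) were allowed to settle for 5 hr at 37 C, 5% CO2, then dosed with compounds in DMSO by pin transfer. After 16 hr at 37 C, CellTiter-Fluor was added and fluorescence read 1 hr later.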

Test [15] concerns the target Nuclear receptor subfamily 1 group I member 2 (Homo sapiens) (UniProt O75469). Kind of test: Human pregnane X receptor (PXR) small molecule agonists, qHTS assay (AID 1346982). Further: nearly all actives have a fitted effect of over 35% in size. Further: potency means the concentration at half of the fitted maximal effect. A digest of the protocol: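 PXR-Luc HepG2 cells (CYP3A4 promoter-driven luciferase) were seeded in medium with 5% charcoal-stripped FBS, left 5 hr at 37 C, then exposed to compounds in DMSO for 24 hr. Luminescence was read after ONE-Glo addition.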

The target in test [16] is Cytochrome P450 2D6 (Homo sapiens) (UniProt P10635). Kind of test: Cytochrome P450 Family 2 Subfamily D Member 6 (CYP2D6) small molecule antagonists: luciferase reporter qHTS assay (AID 1671196). Further: nearly all actives have a fitted effect of over 50% in size. Further: potency means the concentration at half of the fitted maximal effect. A digest of the protocol: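 CYP2D6 enzyme–substrate mix was held with compound for 10 min at room temperature, then NADPH regeneration solution was added and the reaction ran 1 h at room temperature. Luciferin product was detected by luminescence after 20 min with detection reagent.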
Cytochrome P450 2D6 (Homo sapiens), sequence (P10635 whole entry, looked up): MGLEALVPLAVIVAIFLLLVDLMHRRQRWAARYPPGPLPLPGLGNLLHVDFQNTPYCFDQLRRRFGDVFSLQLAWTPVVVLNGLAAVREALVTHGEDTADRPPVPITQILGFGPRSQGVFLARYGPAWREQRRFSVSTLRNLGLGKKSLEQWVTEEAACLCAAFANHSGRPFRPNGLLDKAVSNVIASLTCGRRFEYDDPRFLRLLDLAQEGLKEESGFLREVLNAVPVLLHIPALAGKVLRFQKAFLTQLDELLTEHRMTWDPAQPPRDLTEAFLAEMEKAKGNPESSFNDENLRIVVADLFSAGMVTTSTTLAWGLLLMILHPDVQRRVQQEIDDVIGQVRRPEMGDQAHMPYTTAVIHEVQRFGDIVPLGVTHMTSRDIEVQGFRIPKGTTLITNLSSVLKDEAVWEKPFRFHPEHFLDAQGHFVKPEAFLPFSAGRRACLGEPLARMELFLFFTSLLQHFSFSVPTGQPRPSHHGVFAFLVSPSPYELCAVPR

The target in test [17] is Nuclear receptor subfamily 1 group I member 2 (Rattus norvegicus) (UniProt Q9R1A7). The experiment in a line: Rat pregnane X receptor (rPXR) activation by small molecules, qHTS assay (AID 1346983). Further: nearly all actives have a fitted effect of over 20% in size. The settings on record: rPXR luciferase reporter cells, One-Glo luminescence, 24 h; stronger effect = higher value. Summed up:
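Cell-based rPXR activation assay: rPXR cells, 2,000 per well, rested 5hr at 37 C, then exposed to compounds in DMSO for 24 hr at 37 C. Luciferase activity read by One-Glo luminescence after 30 min at room temperature.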

In test [18] the target is Nuclear receptor subfamily 1 group I member 2 (Homo sapiens) (UniProt O75469). Kind of test: CYP3A4 induction through human pregnane X receptor (PXR) by small molecules, qHTS assay (AID 1346984). Further: nearly all actives have a fitted effect of over 40% in size. A digest of the protocol: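 DPX-2 cells (HepG2 co-transfected with PXR and CYP3A4 promoter-luciferase) treated with compounds 24 h at 37C; luciferin-IPA CYP3A4 substrate 3uM final added for 3 h, then One-Glo; luminescence read. qHTS format.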
Nuclear receptor subfamily 1 group I member 2 (Homo sapiens), sequence (O75469 whole entry, looked up): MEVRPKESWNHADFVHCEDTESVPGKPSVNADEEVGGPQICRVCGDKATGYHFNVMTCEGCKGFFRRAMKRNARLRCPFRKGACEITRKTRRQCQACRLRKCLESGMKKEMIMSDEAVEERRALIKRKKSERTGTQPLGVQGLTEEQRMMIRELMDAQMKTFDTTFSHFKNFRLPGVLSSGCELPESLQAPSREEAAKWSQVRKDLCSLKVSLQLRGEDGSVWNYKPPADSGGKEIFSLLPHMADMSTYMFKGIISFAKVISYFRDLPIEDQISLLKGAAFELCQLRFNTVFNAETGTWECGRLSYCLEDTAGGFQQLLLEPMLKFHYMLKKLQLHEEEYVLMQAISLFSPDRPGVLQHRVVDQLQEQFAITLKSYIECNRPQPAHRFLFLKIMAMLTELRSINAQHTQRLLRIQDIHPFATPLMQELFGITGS

Test [19] shares this target. Kind of test: Human pregnane X receptor (PXR) activation by small molecules, qHTS assay (AID 1346985). Further: nearly all actives have a fitted effect of over 40% in size. A digest of the protocol: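 DPX-2 cells (HepG2 co-transfected with a PXR response element and a CYP3A4-promoter luciferase construct) were seeded at 2,000 per well, rested 5 hr at 37C, then exposed to DMSO-dissolved compounds for 24 hr. Activation was read as luciferase luminescence.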

Test [20] in a line: qHTS assay to identify small molecule agonists of the progesterone receptor (PR) signaling pathway - cell viability counter screen (AID 1346799; calls by dose curve; further: nearly all actives have a fitted effect of over 45% in size). Summed up:
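Luminescence from CellTiter-Glo, added after the beta-lactamase FRET read in the same wells, gave cytotoxicity in PR-UAS-bla HEK293T cells treated with compounds for 16 hr at 37C.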
On the % scale 0 is the no-effect control and ±100 the full control effect.

Thyrotropin-releasing hormone receptor (Homo sapiens), sequence (P34981 whole entry, looked up): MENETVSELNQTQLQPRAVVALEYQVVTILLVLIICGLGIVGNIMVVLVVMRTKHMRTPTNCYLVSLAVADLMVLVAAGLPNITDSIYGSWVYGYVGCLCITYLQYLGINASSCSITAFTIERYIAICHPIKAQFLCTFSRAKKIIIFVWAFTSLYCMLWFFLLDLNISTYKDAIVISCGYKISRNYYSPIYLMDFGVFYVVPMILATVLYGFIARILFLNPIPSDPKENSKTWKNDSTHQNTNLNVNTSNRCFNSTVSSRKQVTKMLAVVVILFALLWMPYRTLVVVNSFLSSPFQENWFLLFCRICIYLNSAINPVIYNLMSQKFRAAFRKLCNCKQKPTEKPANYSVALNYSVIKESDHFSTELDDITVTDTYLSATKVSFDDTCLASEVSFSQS
Nuclear receptor subfamily 1 group I member 2 (Rattus norvegicus), sequence (Q9R1A7 whole entry, looked up): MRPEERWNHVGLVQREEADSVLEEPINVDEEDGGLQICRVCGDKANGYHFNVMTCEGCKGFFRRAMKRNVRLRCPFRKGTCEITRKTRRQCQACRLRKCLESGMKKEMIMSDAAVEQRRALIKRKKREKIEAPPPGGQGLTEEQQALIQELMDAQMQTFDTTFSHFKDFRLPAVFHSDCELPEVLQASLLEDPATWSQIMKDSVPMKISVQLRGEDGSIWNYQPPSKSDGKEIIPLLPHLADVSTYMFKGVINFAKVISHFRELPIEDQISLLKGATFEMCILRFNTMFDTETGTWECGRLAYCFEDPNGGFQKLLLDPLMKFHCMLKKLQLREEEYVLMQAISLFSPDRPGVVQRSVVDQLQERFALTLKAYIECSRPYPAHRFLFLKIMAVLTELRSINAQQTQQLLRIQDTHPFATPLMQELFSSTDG

Consider `CCC(COC(=O)CCS)(COC(=O)CCS)COC(=O)CCS`, for which the Potency entry in test [1], in test [2], in test [3], in test [4], in [5] and in [6] was “inactive” throughout. Moreover, the Potency result in [7], in test [8], in [10], in test [11], in test [12] and in test [13] was “inactive” in each case. In addition, the Potency entry in test [14] and in test [16] was “inactive” each time. In test [9], the molecule was classed as inactive. Besides, in test [15], the Potency is 21.7 µM (active).

Regarding `Cc1cccc(C(=O)O)c1O`, the Potency entry in test [1], in [2], in [3], in test [4], in [5] and in test [6] was “inactive” in each case. Moreover, the Potency result in test [7], in [8], in [10], in test [11], in test [12] and in test [13] was “inactive” in each case. Further, the Potency result in test [14], in test [15], in [18], in test [19] and in test [16] was “inactive” throughout. The call in [9] was inactive. In addition, the max activation in test [17] is -0.388%.

Regarding `CCN(CC)c1ccc2c(-c3ccc(S(=O)(=O)O)cc3S(=O)(=O)[O-])c3ccc(=[N+](CC)CC)cc-3oc2c1`, the Potency is 7.07 µM (active) in test [1]; 5.01 µM (active) in test [10]; 6.31 µM (active) in [12]; 8.91 µM (active) in [14]; 29.2 µM (active) in [16]. Besides, the Potency entry in test [2], in [3], in test [4], in test [7], in test [8] and in test [11] was “inactive” each time. For the same molecule, the Potency entry in test [13] and in test [15] was “inactive” throughout. In addition, the molecule was classed as inactive in [9].

Consider `CC(C)(C)C1CCC(=O)CC1`, for which the Potency entry in [1], in test [2], in test [3], in test [20], in [5] and in [6] was “inactive” in each case. The Potency result in [7], in test [8], in [10], in test [12], in test [13] and in test [14] was “inactive” throughout. Moreover, the Potency result in test [15] and in [16] was “inactive” throughout. In addition, in test [9], the outcome was inactive.

As for `C=CCn1c(=O)n(CC=C)c(=O)n(CC=C)c1=O`, the Potency result in [1], in test [2], in [3], in test [4], in test [5] and in [6] was “inactive” in each case. Further, the Potency entry in [7], in [8], in [11], in test [12], in test [14] and in [15] was “inactive” each time. Further, in test [9], the call was inactive.

With `NC(=S)NC(N)=S`, the Potency result in test [1], in test [2], in [3], in test [4], in test [5] and in test [6] was “inactive” in each case. Moreover, the Potency result in test [7], in [8], in [10], in test [11], in test [12] and in test [13] was “inactive” each time. The call in [9] was inactive.

On to `C1CCC(SSC2CCCCC2)CC1`, for which the Potency entry in test [1], in test [2], in [3], in [4], in [6] and in test [7] was “inactive” each time. Besides, the Potency entry in test [10], in [12], in test [13], in test [14], in test [15] and in test [16] was “inactive” each time.

Regarding `CCCCC(CC)CN1CN(CC(CC)CCCC)CC(C)(N)C1` (stereo not given), the Potency entry in [1], in test [2], in [3], in test [4], in [5] and in test [6] was “inactive” each time. Besides, the Potency entry in [7], in [8], in test [10], in [11], in test [12] and in test [14] was “inactive” throughout. Besides, the Potency entry in [18] and in [19] was “inactive” each time. Moreover, the molecule was called inactive in test [9]. In addition, the Potency was 21.1 µM (active) in test [15] and 0.309 µM (active) in [16]. The max activation in test [17] is -2.15%.
